In PubChem BioAssay (EPA / NIEHS):
Inconclusive results are not listed. The source holds several records for some structures; these can differ, active in one and inactive in another. The source made the active and inactive calls. The calls were made as follows, unless noted: active = hit-call score of the fitted dose curve at least 0.9, where 1 is the maximum; inconclusive = response in the unintended direction; inactive = score below 0.9.

How the values were obtained:
[1] = target: Bile acid receptor (Homo sapiens) (UniProt Q96RI1); assay: ATG_FXR_TRANS: Attagene TRANS-FACTORIAL HepG2 Assay for Farnesoid X Receptor (FXR) (AID 2282979); settings: HepG2 Attagene TRANS FXR-GAL4 reporter transcription;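 also: hits raise reporter mRNA above DMSO so AC50 marks FXR activation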
Bile acid receptor (Homo sapiens), sequence (Q96RI1 whole entry, looked up, the tested form may be a part): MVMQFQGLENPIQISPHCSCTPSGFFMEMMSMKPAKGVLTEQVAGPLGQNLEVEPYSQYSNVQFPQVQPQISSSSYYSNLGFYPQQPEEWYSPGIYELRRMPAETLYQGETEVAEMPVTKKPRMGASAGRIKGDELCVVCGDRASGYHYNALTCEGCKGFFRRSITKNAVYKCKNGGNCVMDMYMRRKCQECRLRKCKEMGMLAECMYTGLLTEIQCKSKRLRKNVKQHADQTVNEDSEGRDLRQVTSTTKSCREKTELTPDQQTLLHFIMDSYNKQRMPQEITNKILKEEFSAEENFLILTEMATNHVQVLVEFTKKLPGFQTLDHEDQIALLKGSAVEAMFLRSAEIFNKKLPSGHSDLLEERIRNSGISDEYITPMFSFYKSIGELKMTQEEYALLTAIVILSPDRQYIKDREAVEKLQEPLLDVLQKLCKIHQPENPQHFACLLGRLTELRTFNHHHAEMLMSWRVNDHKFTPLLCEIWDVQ
Method in brief: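 Reporter transcripts from transfected HepG2 cells were measured 24 h after dosing, using RT-PCR with capillary electrophoresis of 6-FAM-labelled fragments. The read-out reflects activity of exogenous FXR-Gal4 chimera on GAL4-UAS units, with induction relative to DMSO.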

[2] = target: Oxysterols receptor LXR-alpha (Homo sapiens) (UniProt Q13133); assay: ATG_LXRa_TRANS: Attagene TRANS-FACTORIAL HepG2 Assay for human Liver X Receptor alpha (LXRa) (AID 2282980); settings: HepG2 Attagene TRANS reporter, LXRa transactivation
Oxysterols receptor LXR-alpha (Homo sapiens), sequence (Q13133 whole entry, looked up, the tested form may be a part): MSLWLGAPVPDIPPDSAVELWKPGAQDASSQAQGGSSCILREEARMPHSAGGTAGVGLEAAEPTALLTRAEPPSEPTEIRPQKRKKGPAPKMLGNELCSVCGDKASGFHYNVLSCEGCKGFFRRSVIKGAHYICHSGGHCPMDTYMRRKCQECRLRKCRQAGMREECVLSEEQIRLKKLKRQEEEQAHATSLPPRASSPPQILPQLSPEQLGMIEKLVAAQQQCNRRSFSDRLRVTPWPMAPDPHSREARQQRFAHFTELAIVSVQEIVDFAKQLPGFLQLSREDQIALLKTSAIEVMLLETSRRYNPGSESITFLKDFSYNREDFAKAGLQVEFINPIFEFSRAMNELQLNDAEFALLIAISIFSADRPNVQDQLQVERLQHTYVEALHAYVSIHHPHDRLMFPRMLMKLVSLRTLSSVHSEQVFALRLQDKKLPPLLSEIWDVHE
Method in brief: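 Chemical-induced reporter mRNA measured by RT-PCR with fluorescent labelling and capillary electrophoresis after 24 h dosing of transiently transfected HepG2 cells expressing exogenous NR-Gal4 chimeras; increases scored against DMSO baseline.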

[3] = target: Oxysterols receptor LXR-beta (Homo sapiens) (UniProt P55055); assay: ATG_LXRb_TRANS: Attagene TRANS-FACTORIAL HepG2 Assay for human Liver X Receptor beta (LXRb) (AID 2282981); settings: HepG2 Attagene TRANS GAL4-LXRb reporter, mRNA
Oxysterols receptor LXR-beta (Homo sapiens), sequence (P55055 whole entry, looked up, the tested form may be a part): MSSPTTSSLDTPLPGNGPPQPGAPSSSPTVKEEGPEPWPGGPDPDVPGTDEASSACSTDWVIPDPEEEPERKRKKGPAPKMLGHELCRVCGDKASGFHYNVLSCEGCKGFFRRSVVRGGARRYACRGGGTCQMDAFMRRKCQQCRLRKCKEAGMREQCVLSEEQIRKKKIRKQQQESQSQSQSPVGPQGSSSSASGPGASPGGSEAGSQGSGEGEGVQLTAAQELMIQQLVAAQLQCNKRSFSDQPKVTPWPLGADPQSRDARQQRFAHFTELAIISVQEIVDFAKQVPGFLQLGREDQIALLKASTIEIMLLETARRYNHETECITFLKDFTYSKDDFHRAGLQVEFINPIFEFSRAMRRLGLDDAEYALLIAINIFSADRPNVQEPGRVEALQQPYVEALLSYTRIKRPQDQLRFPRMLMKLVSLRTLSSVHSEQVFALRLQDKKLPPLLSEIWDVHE
Method in brief: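 Multiplexed reporter assay, HepG2, 24 h dosing. Fluorescence of labelled RT-PCR products after capillary electrophoresis gives transcript level; positive fitting direction relative to DMSO.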

[4] = target: Hepatocyte nuclear factor 4-alpha (Homo sapiens) (UniProt P41235); assay: ATG_HNF4a_TRANS: Attagene TRANS-FACTORIAL HepG2 Assay for human Hepatocyte Nuclear Factor 4 alpha (HNF4a) (AID 2282982); settings: HepG2 HNF4a transactivation reporter, mRNA readout
Hepatocyte nuclear factor 4-alpha (Homo sapiens), sequence (P41235 whole entry, looked up, the tested form may be a part): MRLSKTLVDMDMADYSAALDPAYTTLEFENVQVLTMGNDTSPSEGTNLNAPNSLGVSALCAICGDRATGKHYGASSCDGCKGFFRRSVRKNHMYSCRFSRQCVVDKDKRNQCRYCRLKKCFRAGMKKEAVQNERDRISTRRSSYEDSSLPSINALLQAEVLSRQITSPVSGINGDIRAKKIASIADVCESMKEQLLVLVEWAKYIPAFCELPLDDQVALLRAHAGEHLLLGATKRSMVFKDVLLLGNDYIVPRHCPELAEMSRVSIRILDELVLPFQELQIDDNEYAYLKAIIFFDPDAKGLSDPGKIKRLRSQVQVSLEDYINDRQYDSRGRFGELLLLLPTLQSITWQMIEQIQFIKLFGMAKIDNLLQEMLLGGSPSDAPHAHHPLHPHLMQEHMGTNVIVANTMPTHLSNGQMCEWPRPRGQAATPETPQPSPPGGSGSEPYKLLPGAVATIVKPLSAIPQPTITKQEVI
Method in brief: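 Endpoint reflects transcriptional activation of a GAL4-UAS reporter by an HNF4a-GAL4 chimera in transfected HepG2 cells, 24 h post-dosing. Fluorescence from RT-PCR products separated by capillary electrophoresis; DMSO baseline.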

[5] = ATG_M_06_TRANS: Attagene TRANS-FACTORIAL HepG2 Assay for M06 Transcription Factor (Internal Marker) (AID 2282983); settings: HepG2 Attagene TRANS M06 internal marker reporter
Method in brief: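 Background-control reporter readout: after 24 h chemical exposure of transiently transfected HepG2 (GAL4-UAS reporter units), mRNA quantified by RT-PCR with fluorescent labeling and capillary electrophoresis. Gain-of-signal fitting against DMSO baseline.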

[6] = ATG_M_32_TRANS: Attagene TRANS-FACTORIAL HepG2 Assay for M32 Transcription Factor (Internal Marker) (AID 2282984); settings: HepG2 Attagene TRANS M32 internal marker reporter;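 also: transcript level of a background control reporter unit measured by RT-PCR and capillary electrophoresis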
Method in brief: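 Internal-marker readout from a multiplexed transcription reporter panel. HepG2 cells were transfected with GAL4-UAS reporter units, treated 24 hours, and reporter transcript levels determined by fluorescence after RT-PCR and capillary separation.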

[7] = target: Nuclear receptor subfamily 4 group A member 2 (Homo sapiens) (UniProt P43354); assay: ATG_NURR1_TRANS: Attagene TRANS-FACTORIAL HepG2 Assay for human Nuclear Receptor Related Protein 1 (NURR1) (AID 2282985); settings: HepG2 Attagene TRANS reporter, mRNA readout
Nuclear receptor subfamily 4 group A member 2 (Homo sapiens), sequence (P43354 whole entry, looked up): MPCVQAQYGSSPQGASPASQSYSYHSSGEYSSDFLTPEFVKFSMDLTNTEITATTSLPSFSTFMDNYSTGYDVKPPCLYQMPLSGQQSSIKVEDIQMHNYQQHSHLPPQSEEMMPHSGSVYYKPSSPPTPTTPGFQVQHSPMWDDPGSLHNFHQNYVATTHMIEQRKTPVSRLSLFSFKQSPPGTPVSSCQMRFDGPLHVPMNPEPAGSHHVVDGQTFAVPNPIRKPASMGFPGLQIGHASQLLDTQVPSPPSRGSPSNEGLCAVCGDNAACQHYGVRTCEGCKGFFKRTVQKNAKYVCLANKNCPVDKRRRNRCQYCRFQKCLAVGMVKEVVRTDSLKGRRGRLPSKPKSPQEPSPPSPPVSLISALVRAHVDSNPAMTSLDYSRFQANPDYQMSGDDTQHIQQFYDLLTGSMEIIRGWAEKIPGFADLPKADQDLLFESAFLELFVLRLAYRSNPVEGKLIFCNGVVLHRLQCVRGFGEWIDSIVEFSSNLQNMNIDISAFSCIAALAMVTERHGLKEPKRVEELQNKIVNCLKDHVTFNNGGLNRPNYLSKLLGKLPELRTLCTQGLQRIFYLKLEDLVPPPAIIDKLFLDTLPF
Method in brief: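 Endpoint: reporter mRNA increase relative to DMSO. HepG2 cells transfected with reporter units, treated 24 h; RNA processed by RT-PCR, labelling, HpaI digestion and capillary electrophoresis.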

[8] = target: Transcriptional activator Myb (Homo sapiens) (UniProt P10242); assay: ATG_Myb_CIS: Attagene CIS-FACTORIAL HepG2 Assay for human Myeloblastosis (Myb) Proto-Oncogene Transcription Factor (AID 2282986; active = hit-call score of the fitted dose curve at least 0.9, where 1 is the maximum; inactive = score below 0.9); settings: HepG2 Attagene CIS-FACTORIAL Myb reporter transcription; actives raise or lower the signal
Transcriptional activator Myb (Homo sapiens), sequence (P10242 whole entry, looked up): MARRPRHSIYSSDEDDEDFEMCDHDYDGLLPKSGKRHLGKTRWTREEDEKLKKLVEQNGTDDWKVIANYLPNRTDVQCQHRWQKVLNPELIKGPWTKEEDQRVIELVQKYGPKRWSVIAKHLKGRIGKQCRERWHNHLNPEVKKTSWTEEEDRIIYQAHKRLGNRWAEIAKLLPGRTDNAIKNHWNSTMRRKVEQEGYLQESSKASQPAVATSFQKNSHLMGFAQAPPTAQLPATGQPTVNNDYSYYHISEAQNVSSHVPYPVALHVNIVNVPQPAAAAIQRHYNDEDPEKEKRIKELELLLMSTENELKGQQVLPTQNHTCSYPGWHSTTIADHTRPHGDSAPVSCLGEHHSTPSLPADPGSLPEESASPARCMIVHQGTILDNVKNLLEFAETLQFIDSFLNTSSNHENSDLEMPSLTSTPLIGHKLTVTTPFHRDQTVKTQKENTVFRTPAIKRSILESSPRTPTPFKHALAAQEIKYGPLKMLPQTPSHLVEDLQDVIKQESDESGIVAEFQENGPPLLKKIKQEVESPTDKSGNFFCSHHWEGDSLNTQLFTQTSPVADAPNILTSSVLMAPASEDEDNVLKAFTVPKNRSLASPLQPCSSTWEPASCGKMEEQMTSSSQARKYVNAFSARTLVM
Method in brief: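 In this HepG2 transient-transfection format, cis-regulated reporter mRNA is quantified 24 h post-dosing by RT-PCR with capillary electrophoresis, fitted bidirectionally to DMSO baseline.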

[9] = target: Nuclear respiratory factor 1 (Homo sapiens) (UniProt Q16656); assay: ATG_NRF1_CIS: Attagene CIS-FACTORIAL HepG2 Assay for human Nuclear Respiratory Factor 1 (NRF1) Orphan Gene (AID 2282987; active = hit-call score of the fitted dose curve at least 0.9, where 1 is the maximum; inactive = score below 0.9); settings: HepG2 NRF1 cis-element reporter, Attagene multiplex; actives raise or lower the signal
Nuclear respiratory factor 1 (Homo sapiens), sequence (Q16656 whole entry, looked up): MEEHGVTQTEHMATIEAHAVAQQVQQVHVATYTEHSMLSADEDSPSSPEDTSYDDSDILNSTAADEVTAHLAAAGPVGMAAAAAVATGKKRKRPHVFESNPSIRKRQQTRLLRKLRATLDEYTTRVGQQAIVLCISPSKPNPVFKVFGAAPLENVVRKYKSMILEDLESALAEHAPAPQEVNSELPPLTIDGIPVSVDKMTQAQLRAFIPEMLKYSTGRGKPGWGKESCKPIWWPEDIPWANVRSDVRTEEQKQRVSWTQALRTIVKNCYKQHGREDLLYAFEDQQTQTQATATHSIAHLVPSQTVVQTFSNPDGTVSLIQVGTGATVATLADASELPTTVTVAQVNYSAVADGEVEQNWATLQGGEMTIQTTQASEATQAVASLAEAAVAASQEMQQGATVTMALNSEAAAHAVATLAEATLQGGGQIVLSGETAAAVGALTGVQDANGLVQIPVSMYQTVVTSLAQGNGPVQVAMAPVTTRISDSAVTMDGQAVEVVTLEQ
Method in brief: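 Using DMSO as baseline, gain- or loss-of-signal was fitted for reporter mRNA levels in HepG2 cells transiently transfected with cis-regulated reporter units. Samples were taken 24 h after dosing and read by RT-PCR with capillary electrophoresis.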

[10] = ATG_NFI_CIS: Attagene CIS-FACTORIAL HepG2 Assay for human Nuclear Factor I (NFI) (AID 2282989; active = hit-call score of the fitted dose curve at least 0.9, where 1 is the maximum; inactive = score below 0.9); settings: HepG2 cis-regulatory reporter, NFI response element transcription; actives raise or lower the signal
Method in brief: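 After transient transfection of HepG2 with cis-promoter reporter constructs and 24 h dosing, RNA is reverse-transcribed, amplified, 6-FAM end-labelled and HpaI-digested before capillary analysis. Bidirectional curve fitting against DMSO.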

Measured: AC50

Nc1ccc(Br)cc1
not listed: [10]
inactive: all other assays above

C=CC(F)(C(F)(F)F)C(F)(F)C(F)(F)F (stereo unspecified)
not listed: [6] | [7]
inactive: all other assays above

CNC(=O)N(C)c1nc2ccccc2s1
not listed: [4]
inactive: all other assays above

C=CCc1ccccc1O
not listed: [2] | [7]
inactive: all other assays above

CCOP(=S)(OCC)SCS(=O)(=O)C(C)(C)C
active: [2] 34.1 µM | [3] 53.5 µM
not listed: [4]
inactive: all other assays above

O=S(=O)(C(Cl)(Cl)Cl)C(Cl)(Cl)Cl
active: [10] 17.9 µM
not listed: [3] | [4]
inactive: all other assays above

CC(C)[N+](=O)[O-]
not listed: [2] | [7]
inactive: all other assays above

OC(Cc1ccccc1Cl)(Cn1cncn1)C1(Cl)CC1 (stereo unspecified)
not listed: [5]
inactive: all other assays above

CN(N=O)C(N)=O
not listed: [2] | [9] | [10]
inactive: all other assays above

CNC(=O)CSP(=O)(OC)OC
not listed: [2]
inactive: all other assays above

Cc1ccccc1OP(=O)(Oc1ccccc1C)Oc1ccccc1C
active: [7] 26.7 µM
not listed: [4] | [5]
inactive: all other assays above

O=C(Nc1ccc(Br)cc1)c1cc(Br)cc(Br)c1O
active: [10] 2.27 µM
not listed: [1]
inactive: all other assays above

NC(=O)c1ccc(N)nc1
inactive: [1] | [3] | [4] | [8] | [9] | [10]

CCCCCCCCCCCCCCC(Br)C(=O)O (stereo unspecified)
active: [7] 26.4 µM | [8] 163 µM | [9] 168 µM
inactive: [1] | [6] | [10]

Cc1ccc(OP(=O)(Oc2ccc(C)cc2C)Oc2ccc(C)cc2C)c(C)c1
inactive: [1] | [5] | [6] | [7] | [8] | [9]

OCC(c1ccc(Cl)cc1)c1ccc(Cl)cc1
active: [7] 46.3 µM
not listed: [2] | [3]
inactive: all other assays above

Brc1ccc(Oc2c(Br)cc(Br)cc2Br)c(Br)c1
not listed: [1]
inactive: all other assays above

O=CCCl
active: [9] 25.5 µM
not listed: [1] | [10]
inactive: all other assays above

O=C/C(Cl)=C(/Cl)C(=O)O
not listed: [1]
inactive: all other assays above

O=C(NC(=O)c1c(F)cccc1F)Nc1cc(Cl)c(Oc2ncc(C(F)(F)F)cc2Cl)c(Cl)c1
inactive: [1] | [5] | [7] | [8] | [10]

O=C(O)C1(c2ccc3c(c2)OC[C@H](Cc2ccc(-c4ccccc4)cc2)[C@H]3O)CCCC1
not listed: [2] | [3] | [4]
inactive: all other assays above

O=C(CCl)Nc1ccccc1
active: [8] 100 µM | [10] 26.9 µM
not listed: [1] | [9]
inactive: all other assays above

CC(C)[C@@H](Nc1ccc(C(F)(F)F)cc1Cl)C(=O)OC(C#N)c1cccc(Oc2ccccc2)c1 (stereo partly specified)
inactive: [1] | [4] | [5] | [7] | [8] | [10]

CC(C)(C)c1ccc(CCOc2ncnc3ccccc23)cc1
inactive: [1] | [3] | [6] | [8]

Cc1cc(SCc2sc(-c3ccc(C(F)(F)F)c(F)c3)nc2C)ccc1OCC(=O)O
active: [1] 27.1 µM
inactive: [3] | [8] | [9] | [10]

O=c1[nH]c2ccccc2n1C1CCN(CCCC(c2ccc(F)cc2)c2ccc(F)cc2)CC1
not listed: [2] | [3] | [4]
inactive: all other assays above

Clc1cc(C(Cl)(Cl)Cl)cnc1Cl
inactive: [1] | [3] | [4] | [8] | [9]
